DT40 TDP1 no CPT: qHTS for Inhibitors of human tyrosyl-DNA phosphodiesterase 1 (TDP1): qHTS in cells in absence of CPT. actives 15% (n = 420,000). DT40 Tdp1-/- hTDP1 cells, no CPT, ATP luminescence, 48 h. Potency, µM (series often up to 46.2 µM), for the others: at the highest dose activity change, negative = growth inhibition, usual class: inhibitors; also: potency is read from the fitted curve at half-maximal effect; % is scaled to controls: 0 for no effect and ±100 for the full control effect; nearly all actives have a fitted effect of over 55% in size
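Growth of hTDP1-complemented DT40 Tdp1-knockout cells is measured by ATP luminescence after at least 48 hr compound exposure at 37 °C, with DMSO substituting for the 20 nM CPT used in the parallel screen.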
HepG2 tox: kills HepG2 cells in TGF-b inhibitor counter-screen; HepG2 CAGA-GFP viability, ATP luminescence, 18 h; Potency, µM (titrated, usually from 46.1 µM), for inactives: top-dose activity change, negative = cytotoxicity, most hits filed as cytotoxic; actives 0.76% (n = 410,000); also: potency is read from the fitted curve at half-maximal effect
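CellTiter-Glo luminescence gave cytotoxicity after 18 hours at 37 degrees C. The cells were HepG2 CAGA-GFP in 1% FBS DMEM, stimulated with 500 pg/mL TGF-beta after compound addition. %Activity was normalised to no-cell wells (complete cell-killing) and DMSO (no toxicity), and curves were fitted and classified.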
DT40 TDP1 CPT: growth inhibition of DT40 Tdp1-/-;hTDP1 cells with camptothecin (screen for TDP1 inhibitors) | actives 12% (n = 420,000) | chicken DT40 Tdp1-/-;hTDP1 cells + 20 nM CPT, ATP luminescence, 48 h | Potency, µM (titrated, usually from 46.2 µM), without a hit: at the top dose activity change, negative = growth inhibition, actives largely listed as inhibitors; also: potency is read from the fitted curve at half-maximal effect; % is scaled to controls: 0 for no effect and ±100 for the full control effect; nearly all actives have a fitted effect of over 55% in size
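Chicken DT40 Tdp1-/- cells complemented with human TDP1, 400 cells/well, exposed to compounds plus 20 nM camptothecin for at least 48 h at 37 C; viability read as ATP content by CellTiter-Glo luminescence.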
S-ASM inh: inhibitors of human secretory acid sphingomyelinase | P17405 | placental ASM, HMU-PC fluorogenic substrate, 60 min | Potency, µM (titrated, usually from 57.5 µM), for the others: at the highest dose activity change, negative = inhibition, usual class: inhibitors | actives 0.006% (n = 340,000) | AID 504937; also: potency is read from the fitted curve at half-maximal effect
Target sequence (P17405 47-631 limits assumed): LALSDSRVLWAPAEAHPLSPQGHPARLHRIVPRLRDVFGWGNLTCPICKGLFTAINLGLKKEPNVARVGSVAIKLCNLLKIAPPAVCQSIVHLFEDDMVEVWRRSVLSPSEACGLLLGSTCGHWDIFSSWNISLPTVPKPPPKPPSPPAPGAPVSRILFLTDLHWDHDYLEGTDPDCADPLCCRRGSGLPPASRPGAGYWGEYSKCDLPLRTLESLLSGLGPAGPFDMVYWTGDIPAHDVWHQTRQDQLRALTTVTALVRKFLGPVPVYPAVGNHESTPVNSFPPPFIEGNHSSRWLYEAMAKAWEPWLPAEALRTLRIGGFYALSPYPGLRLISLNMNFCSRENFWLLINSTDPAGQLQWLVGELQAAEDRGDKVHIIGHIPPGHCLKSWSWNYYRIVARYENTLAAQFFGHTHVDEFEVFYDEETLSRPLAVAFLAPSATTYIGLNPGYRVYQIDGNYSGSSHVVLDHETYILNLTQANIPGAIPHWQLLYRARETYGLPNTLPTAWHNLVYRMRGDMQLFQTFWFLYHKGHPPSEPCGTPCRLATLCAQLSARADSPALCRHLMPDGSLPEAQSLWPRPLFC
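Human placenta-derived ASM preincubated with compound 10 min at room temperature, then reacted with 9 uM (final) fluorogenic HMU-PC substrate for 60 min at 37 C. Stop solution raises pH to 10; fluorescence read at Ex 386/Em 447 nm.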
TGFb SMAD3 inh: blocks TGF-b signaling. HepG2 CAGA-GFP TGF-b/SMAD3 reporter, GFP fluorescence, 18 h; TGF-beta stimulated, 500 pg/mL final. Potency, µM (series often up to 46.1 µM), for inactives: at the top dose activity, negative = inhibition, hits mostly inhibitors. actives 1.2% (n = 410,000). AID 588855; also: potency is read from the fitted curve at half-maximal effect; % is scaled to controls: 0 for no effect and ±100 for the full control effect; nearly all actives have a fitted effect of over 65% in size
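TGF-beta reporter screen: HEPG2 CAGA-GFP, 1% FBS, 500 pg/mL TGF-beta final, 18 h; per-cell GFP summed per well; curves fitted and categorized by class.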
IL-1B inflam inh: inhibitors of inflammasome signaling (IL-1 beta secretion) | THP-1 LPS/ATP IL-1B secretion, AlphaLISA, 16 h; stronger effect = lower value | activity change, % at 57.5 µM | actives 4.7% (n = 360,000) | AID 743279; in the data active = activity change below about -50%; inconclusive = mostly about -30% to -49%; also: % is scaled to controls: 0 for no effect and ±100 for the full control effect
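THP-1 cells pretreated 1 hr with compounds (up to 57.5 uM final), then stimulated with LPS (250 ng/mL final) plus ATP (1.25 mM final); secreted IL-1B measured by AlphaLISA after 16 hr, decreased signal indicating inhibition.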
An asterisk follows results filed as active; ? = inconclusive; · = no result shown; ! = not confirmed by another sample. Sampled rows, rich in hits. Any-hit rate of the full collection: about 19%. Unless noted, calls follow the shape of the dose curve; as a rule, active = well fitted curve in the direction sought with a large enough effect; inconclusive = small, poorly fitted or top-dose-only effect, or another doubt; inactive = no such curve, though single readings can be large; an effect the other way counts as inactive or inconclusive.

SMILES	DT40 TDP1 no CPT	HepG2 tox	DT40 TDP1 CPT	S-ASM inh	TGFb SMAD3 inh	IL-1B inflam inh
Cc1ccccc1C(=O)NC(=S)Nc1ncccn1	-13%	1%	-6%	4%	-2%	-2
CCCC1NC(=O)c2cc3ccccc3cc2-n2c1nc1cc(F)ccc1c2=O (stereo not given)	21µM*	-21%	?	·	-15%	7
N#C/C(=C/c1ccc(N2CCOCC2)o1)c1nc2ccccc2[nH]1	?	-25%	?	-7%	248%	-22
C[C@@H]1COC(=O)[C@H](NC(=O)OCC2c3ccccc3-c3ccccc32)C/C=C\C[C@@H](CC(=O)N[C@H](CO)Cc2ccccc2)C(=O)N1	21µM*	-49%	18µM*	-2%	-29%	-1
Cc1cc(Cl)ccc1C(O)c1ncc(-c2ccccc2Cl)[nH]1 (stereo not given)	?	-26%	21µM*	·	?	-5
CC1CCCCN1S(=O)(=O)c1ccc(C(=O)N(CCCN(C)C)c2nc3ccc(Br)cc3s2)cc1 (stereo not given)	?	-96%	21µM*	-21%	?	-105*
CCCOc1ccc(CCc2n[nH]c(=S)n2-c2ccccc2)cc1	16µM*	9%	?	-1%	-8%	1
CCOC(=O)c1ccccc1NC(=O)Nc1ccc(OC)c(OC)c1	7%	2%	-24%	-7%	0%	-67*
CCOC(=O)c1c(C)oc2nc(C)nc(NCc3ccc(OC)cc3)c12	?	-2%	?	·	1%	·
Cc1ccccc1C1CCCN(C(=O)c2cc(COc3c(F)cccc3F)on2)C1 (stereo not given)	21µM*	-41%	23µM*	-1%	?	6
Cn1c(=O)c2c(nc(OC3CCCCCC3)n2C)n(C)c1=O	?	1%	?	-1%	0%	-8
COc1cccc(C(=O)Nc2cc(-c3ccccc3)nn2-c2ccccc2)c1	?	-4%	?	·	5%	·
COC(=O)[C@]12CCCCC=C1N(Cc1ccccc1)C(=O)[C@H](CC(=O)N1CCOCC1)C2	-30%	·	-19%	·	·	29
Cc1ccc(N(C)S(=O)(=O)c2cccc(C(=O)NCCCN3CCCC3=O)c2)cc1	-24%	-2%	-17%	1%	11%	-6
O=C(CN1C(=O)C2CCCCN2c2ccc(C(=O)N3CCCC3)cc21)NCc1cccc(Cl)c1 (stereo not given)	5.8µM*	0%	?	·	-26%	·
Cc1cc(-c2ccc(C)c(S(=O)(=O)NCCC(C)N3CCCCCC3)c2)on1 (stereo not given)	-20%	-31%	-20%	3%	-8%	-2
O=C(CSc1ccc(Cl)cc1)Nc1cccc(-c2nc3ncccc3o2)c1	18µM*	1%	?	-18%	10%	?
COc1ccc(-c2nn(-c3ccccc3)cc2CNC[C@H]2O[C@@H](n3ccc(=O)[nH]c3=O)[C@H](O)[C@@H]2O)cc1	?	2%	-4%	·	0%	-25
Cc1ccc2nc(SCc3nc(-c4ccccc4C)no3)[nH]c2c1	13µM*	-37%	18µM*	·	?	·

Screens (PubChem BioAssay)
